CD11b adhes inh: blocks human CD11b/CD18 adhesion to fibrinogen | P05107+P11215 | K562 CD11b/CD18 adhesion to fibrinogen, ATPlite luminescence; Mn2+ added to activate the integrin | inhibition, % at 10 µM | hit rate 0.54% among 93,000;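 active = primary inhibition of 50% or more at 10 µM, then 40% or more on retest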
CYP2C19 inhib: human CYP2C19 inhibition. CYP2C19 Supersomes, luciferin-H EGE luminescence, 30 min. inhibition, % at 5 µM. hit rate 21% among 96,000. AID 778;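 active = CYP2C19 inhibition above a set limit at 5 µM in the primary screen, cut at about 50% in these data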;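 note: plate controls were negative control wells for no effect and 2.5 mM tranylcypromine positive control for full effect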
Target sequence (P33261 whole entry, looked up): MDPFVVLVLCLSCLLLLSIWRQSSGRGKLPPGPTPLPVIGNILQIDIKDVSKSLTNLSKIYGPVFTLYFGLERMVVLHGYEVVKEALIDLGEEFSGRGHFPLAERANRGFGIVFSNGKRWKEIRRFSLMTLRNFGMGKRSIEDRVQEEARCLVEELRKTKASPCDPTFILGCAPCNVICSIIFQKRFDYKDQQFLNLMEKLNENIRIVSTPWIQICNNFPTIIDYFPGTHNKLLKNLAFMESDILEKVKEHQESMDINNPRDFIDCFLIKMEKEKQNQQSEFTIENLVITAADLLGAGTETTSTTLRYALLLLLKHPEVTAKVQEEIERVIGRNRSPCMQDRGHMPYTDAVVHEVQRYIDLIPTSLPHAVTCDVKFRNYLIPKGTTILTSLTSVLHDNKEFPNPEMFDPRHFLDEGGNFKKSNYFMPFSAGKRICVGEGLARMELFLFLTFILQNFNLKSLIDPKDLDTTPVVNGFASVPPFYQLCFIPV
CYP2C9 act: activators of human CYP2C9. P11712. recombinant CYP2C9, luciferin-H conversion, luminescence; active compounds read high; factor 1 = untreated enzyme, 0 = blocked. activation factor at 5 µM. hit rate 1.4% among 96,000. AID 1024;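 active = activation factor of 2 or more for CYP2C9 at a 5 µM dose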;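 note: 0 = sulfaphenazole-blocked wells and 1 = vehicle-only wells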
CYP2C19 activ: cytochrome P450 2C19 (human) activation. P33261. recombinant CYP2C19, luciferin-H EGE luminescence; active compounds read high; 0 = fully inhibited enzyme, 1 = untreated enzyme. activation factor at 5 µM. 96,000 tested, under 10 active. AID 1025;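 active = activation factor of at least 2 at 5 µM in the primary screen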;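 note: 0 = wells with 2.5 mM tranylcypromine and 1 = vehicle-only wells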
CYP2C9 inh: human CYP2C9 inhibition. P11712. hit rate 20% among 96,000. inhibition, % at 5 µM. CYP2C9 Supersomes, luciferin-H conversion, luminescence;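 active = blocking of liver enzyme CYP2C9 beyond about 50% at 5 µM, limit read from the data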
Mac1 fbg enh: CD11b/CD18-fibrinogen binding enhancement; K562 CD11b/CD18 adhesion to fibrinogen, ATPlite luminescence; activation, % at 10 µM; hit rate 0.07% among 93,000;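 active = 10 µM primary screen giving 50% or more activity, confirmed by 40% or more on retest at that dose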
The depositor's hits bear a star; nt = no result given. Shown are actives, neighbours in structure and some others; about 28% of the full set was active somewhere.

SMILES	CD11b adhes inh	CYP2C19 inhib	CYP2C9 act	CYP2C19 activ	CYP2C9 inh	Mac1 fbg enh
O=C(Nn1nnnc1Nc1ccccc1)C12CC3CC(CC(C3)C1)C2	-4	71*	0.7	0.3	33	-1
CCO/C(C)=N/n1c2nc3ccccc3nc2c2c(=O)n(Cc3ccccc3Cl)c(C)nc21	-4	23	0.5	0.8	53*	-1
Cc1cc2nc(-c3ccc(SCC(=O)Nc4ccc5c(c4)OCCO5)nc3)[nH]c2cc1C	nt	31	0.2	0.7	78*	nt
CCCCN1C(=O)CC(Nc2ccc(CC)cc2)C1=O (stereo not drawn)	-16	77*	0.8	0.2	22	4
NC(=O)Cn1c(=O)n(C2CCCCC2)c(=O)c2c3c(sc21)CCCCC3	8	nt	nt	nt	nt	30
O=S(=O)(Cc1ccccc1)N1CCCC1	-20	31	1.1	0.7	-11	-2
Cc1ccc(OCC(=O)Nc2ccc(C)c(S(=O)(=O)N3CCCCC3)c2)c([N+](=O)[O-])n1	14	nt	nt	nt	nt	4
Cc1ccc(S(=O)(=O)N2CCCCC2C(=O)NCc2ccco2)cc1 (stereo not drawn)	-12	94*	0.7	0.1	33	3
CCN(CC(=O)Nc1ccc2c(c1)OCCO2)C(=O)CC1CCCC1	-2	41	0.6	0.6	44	2
CC(=O)c1c(C)[nH]c(C(=O)OCn2nnc3ccccc3c2=O)c1C	6	11	1.1	0.9	-9	-4
CCn1c(COc2ccc(C(C)C)cc2)nnc1SCC(=O)Nc1nccs1	4	19	0.7	0.8	28	16
O=C(CSc1nnc(CCc2ccccc2)n1-c1ccc(Cl)cc1)c1ccccc1	16	nt	nt	nt	nt	5
CCOC(=O)c1c(NC(=O)CSc2nnnn2-c2ccc(OC)cc2)sc(C)c1C	63*	24	0.7	0.8	32	-6
COC(=O)CNC(=O)CN1C(=O)N(c2ccc(Cl)cc2)C(N(O)C(=O)Nc2ccc(Cl)cc2)C1(C)C (stereo not drawn)	-2	33	0.8	0.7	21	1
CCOC(=O)c1cc2sc(C)cc2n1CCCN1C(=O)c2ccccc2C1=O	nt	14	0.4	0.9	57*	nt
Cc1c(Cl)cccc1-n1c(SCC(=O)N(C)Cc2ccccc2)nnc1-c1ccncc1	0	90*	0.2	0.1	83*	-1
Cc1ccc2c(c1)nnn2C1CCN(S(=O)(=O)c2ccc(C(=O)N3C(C)CCCC3C)cc2)CC1 (stereo not drawn)	-1	77*	0.5	0.2	50	-4
CCCCn1c(=O)[nH]c(=O)c2c1nc(-c1ccc(C#N)cc1)n2C1CCCC1	11	25	0.4	0.7	62*	34
COC(=O)CCN(C(=O)c1ccc2c(c1)OCO2)c1ccccn1	-22	94*	0.9	0.1	9	-4
Clc1ccc2[nH]c3c(NCC4CCCO4)ncnc3c2c1 (stereo not drawn)	44	74*	0.2	0.3	81*	-5
COc1ccc(NC(=S)Nc2ncccc2C)c(OC)c1	-1	76*	0.9	0.2	14	5
CCCCn1nc2cc(C(=O)NC3CCc4ccccc43)ccc2c1OCC (stereo not drawn)	0	18	0.4	0.8	56*	6
CCOC(=O)Cc1nnc(NC(=O)CSc2nnc3c4ccccc4n(C)c3n2)s1	4	96*	0.1	0	92*	-2
O=C1c2ccccc2S(=O)(=O)N1CCOc1ccc(F)cc1	9	99*	0.4	0	63*	0
N#CC1=C(N)N=C(SCc2ccccc2)C(C(N)=O)C12CCCCC2 (stereo not drawn)	nt	35	1	0.7	4	nt
SMILES	CD11b adhes inh	CYP2C19 inhib	CYP2C9 act	CYP2C19 activ	CYP2C9 inh	Mac1 fbg enh
CC1CCN(C(=O)COc2ccccc2F)CC1	-13	25	1	0.8	-2	-1
CCCCN(CC)S(=O)(=O)c1ccc(C(=O)Nc2nnc(CSC)o2)cc1	-10	-4	0.2	1	82*	3
CCOC(=O)C1=C(C)Nc2ncnn2C1c1ccc2c(c1)OCO2 (stereo not drawn)	-2	50*	0.4	0.5	62*	5
CN(C)/C=N/c1sc2c(c1C#N)CCC2	0	67*	0.7	0.3	33	2
Cc1cc2c(cc(C(=O)NCCCN3CCOCC3)n2Cc2ccc(Cl)cc2)o1	nt	45	0.5	0.6	50	nt
CNS(=O)(=O)c1cccc(C(=O)OCC(=O)NCc2ccccc2)c1	-6	13	2.4*	0.9	-136	-2
Cc1nc2cc(-c3cccc(F)c3)nn2c(N2CCN(C(=O)c3ccco3)CC2)c1C	14	7	1	0.9	4	-3
O=C(CSc1nnc(Cn2nnc3ccccc32)o1)N(Cc1ccc(Cl)cc1)c1ccccc1	104	12	0.6	0.9	42	-6
Cn1c(Oc2ccccc2NCc2cc(Br)ccc2O)cc(=O)n(C)c1=O	nt	76*	0.1	0.2	95*	nt
O=C(Nc1ccc(Cl)cc1C(=O)NCc1cccnc1)c1ccco1	-23	23	0.4	0.8	58*	1
CCc1cc(-c2n[nH]c(=S)n2C(C)c2ccccc2)cs1 (stereo not drawn)	6	82*	0.1	0.2	87*	1
Cc1nc(SCc2nc3ccccc3[nH]2)c2oc3ccccc3c2n1	nt	32	0.1	0.7	91*	nt
Cc1ccccc1-n1nc2c(c1NC(=O)c1ccc(Br)o1)CSC2	-31	15	0.4	0.8	57*	43
COc1ccc(C2N(C(=O)CN3CCOCC3)CCN2S(=O)(=O)c2ccccc2)cc1 (stereo not drawn)	-4	7	0.8	0.9	15	-3
O=C(CSC1=NCCS1)Nc1ccc(S(=O)(=O)N2CCCCCC2)cc1	12	39	0.4	0.6	62*	-3
O=C(CCCOc1ccccc1)N1CCCCC1	4	56*	1	0.4	3	-4
CCOc1cc(CNc2ccccc2)cc(Br)c1OCC(=O)NC(C)(C)C	-12	50	0.5	0.5	46	-5
COc1ccccc1/C=N/Nc1nccnc1Cl	-6	51*	0.5	0.5	47	-3
O=C(Cc1cccs1)N1CCC(c2nc3c(nnn3Cc3ccccc3)c(=O)[nH]2)CC1	-1	48	0	0.5	97*	-5
N#Cc1c(Cl)cccc1-n1ccnc1	2	41	0.5	0.6	51*	22
CCOC(=O)C1CCN(C(C)=C2C(=O)c3ccccc3C2=O)CC1	6	5	0.9	1	14	-3
O=S(=O)(NCCCCCNS(=O)(=O)c1ccccc1)c1ccccc1	33	4	0.8	1	16	1
Cc1ccc2cc3c(NC(=O)c4cccnc4)nn(C)c3nc2c1	-27	12	0.9	0.9	11	-5
CCNc1nc(NCC)nc(OCCNS(=O)(=O)c2cc(C)ccc2C)n1	-37	89*	1.3	0.1	-34	0

Screening data as filed in PubChem BioAssay.
